Assay outcomes as filed in PubChem BioAssay.
esBAF inh: SWI/SNF esBAF complex inhibition | reporter increase, % at 12.5 µM | hit rate 2% among 350,000 | mouse ES cells, Bmi1-luciferase knock-in reporter, 24 h; 100% = twice the neutral-well signal; in the data active = activation above about 40%;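 note: a rise in the Bmi1 reporter signal indicates esBAF inhibition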
SKN-1 block: blocks SKN-1 activity in C. elegans; C. elegans VP596 Pgst-4::GFP/RFP ratio, acrylamide-induced, 24 h; inhibition, % at 21.8 µM; hit rate 0.49% among 360,000; AID 624304;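 active = interference check ratio from 0.5 to 1.5 plus GFP to RFP signal ratio inhibition reaching or exceeding a fixed threshold, cut at about 30% in these data, passing the limit was not always enough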
Vif inh: inhibitors of HIV Vif; HEK293T cells, Vif self-association by quenched fluorescence, imaging, 24 h; inhibition, % at 7.49 µM; hit rate 0.35% among 340,000; in the data active = inhibition above about 50%, passing the limit was not always enough
NadD block: blocks S. aureus nicotinate mononucleotide adenylyltransferase; purified NadD enzyme, colorimetric absorbance read-out; inhibition, % at 20 µM; hit rate 0.78% among 360,000; in the data active = inhibition above about 26%
GRIN3A LBD mod: NR3A (human) ligand-binding domain modulation | Tm shift relative to glycine control, % at 25 µM | AID 1259313 | NR3A LBD differential scanning fluorimetry, Tm shift; 0% = protein alone, 100% = glycine-bound protein | hit rate 2.5% among 340,000;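 active = melting temperature shift of at least 10% of the positive control shift, at one fixed dose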
SMARCA2 activ: increases SMARCA2 function in MMTV reporter cells. activation, % at 9.1 µM. MG213 cells, MMTV-luciferase reporter, dexamethasone, overnight. hit rate 1% among 370,000; in the data active = activation above about 7.8%
Each line names hits and unclear results; the compound was inactive in the other large screens; ! = not active in a repeat. This is a sample that favours compounds with a hit; in the whole collection about 5.2% have one here.

CN(C)c1cccc(N(C)C)c1CNC(=O)NC(=O)c1c(F)cccc1F	none
CC(=O)c1cccc(NC(=O)c2ccc(NC(=O)CCS(=O)(=O)c3cccs3)cc2)c1	none
Cc1ccc(-c2nc(Nc3ccc(O)cc3)c3ccccc3n2)cc1	GRIN3A LBD mod 34 (no result: Vif inh)
COc1ccc(CCNC(=O)/C(C#N)=C2\N=C(NC(=O)c3ccco3)c3ccccc32)cc1	none
C[C@@H]1CN([C@H](C)CO)S(=O)(=O)c2ccc(Br)cc2O[C@@H]1CN(C)C(=O)C1CC1	none (no result: SKN-1 block, Vif inh, NadD block, GRIN3A LBD mod, SMARCA2 activ)
CC1=NN(c2ccccc2)C(=O)/C1=C/c1c(O)n(-c2ccc(F)cc2)[nH]c1=O	esBAF inh 55, GRIN3A LBD mod 11
COc1ccc(-c2nnc3ccc(SCC(=O)Nc4nc5ccc(C)cc5s4)nn23)cc1OC	GRIN3A LBD mod 14 (no result: esBAF inh)
O=C(Nc1ccc(Cl)c(Cl)c1)C1CC(=O)N(c2ccc(Br)cc2)C1 (centres undefined)	GRIN3A LBD mod 28.2
COc1ccccc1N1CCN(C(CNS(=O)(=O)c2ccc(C)cc2)c2cccnc2)CC1 (centres undefined)	GRIN3A LBD mod 16
COC(=O)c1sccc1NC(=O)Nc1cccc(OC)c1	none
COC(=O)C[C@H]1CC[C@@H]2[C@@H](COc3ccc(NC(=O)Nc4cc(C)cc(C)c4)cc3C(=O)N2C)O1	none (no result: SKN-1 block, Vif inh, NadD block, GRIN3A LBD mod, SMARCA2 activ)
Cc1ccc(C(=O)Nc2cc(Cl)ccc2N2CCCCC2)s1	GRIN3A LBD mod 22 (no result: esBAF inh)
O=C1N[C@@H](Cc2ccccc2)C(=O)N2[C@@H]3N(S(=O)(=O)c4ccccc4)c4ccccc4[C@]3(Br)C[C@@H]12	none
O=C(C[C@@H]1C[C@H]2c3cc(NC(=O)Cc4ccncc4)ccc3O[C@H]2[C@@H](CO)O1)NCCN1CCCCC1	none (no result: SKN-1 block, Vif inh, NadD block, GRIN3A LBD mod, SMARCA2 activ)
CCN1[C@@H]2c3ccc(-c4ccccc4OC)c(=O)n3C[C@@H]2[C@@H](CO)[C@@H]1C(=O)NCC1CC1	none (no result: SKN-1 block, Vif inh, NadD block, GRIN3A LBD mod, SMARCA2 activ)
Cc1cc(C(=O)OCC(=O)N2CCc3ccccc32)c(C)o1	esBAF inh 49.8
O=C(C[C@@H]1C[C@@H]2c3cc(NS(=O)(=O)c4ccc(F)cc4)ccc3O[C@@H]2[C@H](CO)O1)N1CCOCC1	none (no result: SKN-1 block, Vif inh, NadD block, GRIN3A LBD mod, SMARCA2 activ)
O=C(N/N=C/c1sc(N2CCOCC2)nc1-c1ccccc1)c1ccccc1Cl	none
O=C(CSc1nnc(-c2ccc(O)cc2)o1)Nc1cccc(O)c1	GRIN3A LBD mod 18
O=C(CNc1cccc2ccccc12)N/N=C/c1ccc([N+](=O)[O-])o1	none (no result: esBAF inh)
FC(F)(F)c1ccc(C2[C@H]3CN(Cc4ccc(-c5ccccc5)cc4)[C@H](c4ccccc4)C34CC2(c2cccnc2)C4)cc1 (some centres undefined)	none (no result: esBAF inh, SKN-1 block, Vif inh, NadD block)
O=S(=O)(N[C@@H]1CC[C@@H](CCn2cc(-c3cccnc3)nn2)O[C@H]1CO)c1ccccc1	none (no result: SKN-1 block, Vif inh, NadD block, GRIN3A LBD mod, SMARCA2 activ)
CCCc1ccc2oc(C(=O)N3CCC(O)CC3)c(C)c2c1	esBAF inh inconclusive
C[C@H](CO)N1C[C@H](C)[C@H](CN(C)C(=O)Nc2ccc(C(F)(F)F)cc2)OCCCC[C@H](C)Oc2ccc(NC(=O)Cc3ccccc3)cc2C1=O	none (no result: SKN-1 block, Vif inh, NadD block, GRIN3A LBD mod, SMARCA2 activ)
C[C@@H]1CN([C@H](C)CO)C(=O)c2cc(NC(=O)Cc3ccccc3)ccc2O[C@@H](C)CCCCO[C@@H]1CN(C)C	none (no result: SKN-1 block, Vif inh, NadD block, GRIN3A LBD mod, SMARCA2 activ)
C/C(=C\C(=O)c1ccc(Br)cc1)NCc1ccc2c(c1)OCO2	none
CCOC(=O)c1ccc(NC(=S)NCCc2ccc(F)cc2)cc1	GRIN3A LBD mod 24 (no result: esBAF inh)
Fc1ccc(-c2nc3c4ccccc4ccn3c2Cc2ccccc2C(F)(F)F)cc1	none (no result: Vif inh, GRIN3A LBD mod, SMARCA2 activ)
CNC(=S)Nc1cc2oc3ccccc3c2cc1OC	GRIN3A LBD mod 18
CSc1cccc(NC(=O)/C=C/c2ccc(Cl)cc2)c1	GRIN3A LBD mod 17.4
COc1ccc2cc3c(N)c(C(=O)N4CCCC4)sc3nc2c1	none (no result: esBAF inh, SKN-1 block, Vif inh, NadD block)
Cc1cccnc1NS(=O)(=O)c1ccccc1	SMARCA2 activ 7.9 (no result: Vif inh, GRIN3A LBD mod)
Cc1ccc(NC(=O)Cc2ccc(Cl)c(Cl)c2)cc1S(=O)(=O)N(C)C	none (no result: esBAF inh)
c1ccc(Cn2c(-c3cncs3)nc3ccccc32)cc1	esBAF inh 65.8
COC(=O)c1cc(-c2ccccc2)sc1N	esBAF inh 51
C[C@@H]1CN([C@@H](C)CO)C(=O)CCCn2cc(nn2)CO[C@@H]1CN(C)C(=O)Cc1ccccc1	none (no result: SKN-1 block, Vif inh, NadD block, GRIN3A LBD mod, SMARCA2 activ)
c1ccc(-c2nc(-c3ccncc3)no2)cc1	SKN-1 block 69
